RORgamma inh: ROR gamma (mouse) transcription inhibition; P51450; Drosophila S2 Gal4-RORgamma UAS-luciferase reporter, 20 h; Potency, µM (series often up to 53.6 µM), for the others: at the highest dose activity change, negative = inhibition, usual class: inhibitors; actives 5.4% (n = 310,000); AID 2551; further: potency means the concentration at half of the fitted maximal effect; on the % scale 0 is the no-effect control and ±100 the full control effect; nearly all actives have a fitted effect of over 60% in size
Target sequence (P51450 whole entry, looked up, the tested form may be a part): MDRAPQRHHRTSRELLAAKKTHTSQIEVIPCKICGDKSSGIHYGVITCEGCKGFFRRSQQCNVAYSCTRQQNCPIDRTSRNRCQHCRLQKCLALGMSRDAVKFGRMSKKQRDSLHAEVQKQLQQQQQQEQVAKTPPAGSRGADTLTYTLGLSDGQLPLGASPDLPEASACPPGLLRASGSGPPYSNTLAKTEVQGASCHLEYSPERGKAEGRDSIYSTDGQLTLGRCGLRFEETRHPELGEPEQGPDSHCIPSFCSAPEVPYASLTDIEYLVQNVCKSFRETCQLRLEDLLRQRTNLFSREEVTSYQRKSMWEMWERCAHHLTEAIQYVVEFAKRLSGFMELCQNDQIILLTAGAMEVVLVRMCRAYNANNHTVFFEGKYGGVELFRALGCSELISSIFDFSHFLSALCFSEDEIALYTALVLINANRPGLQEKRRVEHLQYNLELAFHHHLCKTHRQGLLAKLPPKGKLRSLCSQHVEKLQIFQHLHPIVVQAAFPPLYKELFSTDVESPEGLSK
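Schneider cells (Drosophila), stable Gal4 DBD–ROR gamma + UAS-luc; 1 hr cmpd preincubation; Cu2+ induction 700 uM final; 20 hr ambient; luminescence.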
Giardia kill: kills Giardia lamblia | Giardia lamblia trophozoite viability | actives 0.15% (n = 340,000) | activity change, % at 7.66 µM, hits read low; in the data active means activity change below about -80%; inconclusive means between about -30% and that limit;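 further: parasites exposed to compound for two days anaerobically before the ATP read; on the % scale 0 is the no-effect control and ±100 the full control effect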
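Giardia trophozoites, 100 cells per well, were exposed to compounds for 48 hrs at 37 deg C under anaerobic conditions; viability was then read as ATP content by bioluminescence after 15-30 min at room temperature.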
SW480 rerep: DNA re-replication induction in SW480 cells; AID 624297; Potency, µM (top dose mostly 46.1 µM), for inactives: top-dose re-replication activation, hits mostly activators; SW480 DNA re-replication, Hoechst DNA content imaging, 48 h; actives 1.8% (n = 340,000); further: potency means the concentration at half of the fitted maximal effect; % of control where 0% means no effect; nearly all actives have a fitted effect of over 55% in size
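Per well, 250 cells were exposed to pinned compound for 48 hr. Nuclear DNA was visualised with Hoechst (40 min, 37 C) and total object intensity recorded by fluorescence scanning.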
VP16 counter: inhibits Gal4-VP16 luciferase reporter, ROR gamma counter-screen; Drosophila S2 Gal4-VP16 UAS-luciferase, luminescence, 20 h; Potency, µM (top dose mostly 53.6 µM), for the others: at the top dose activity, negative = inhibition, actives largely listed as inhibitors; actives 3.5% (n = 310,000); AID 2546;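 further: Gal4-VP16 expression switched on by copper sulfate through the metallothionein promoter; potency means the concentration at half of the fitted maximal effect; on the % scale 0 is the no-effect control and ±100 the full control effect; nearly all actives have a fitted effect of over 50% in size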
BCR signal inh: inhibitors of chronic active B-cell receptor signaling; ABC-DLBCL IkBa-CBG/CBR reporter, luminescence ratio, 4 h; Potency, µM (titrated, usually from 46.1 µM), inactives show top-dose activity change, negative = inhibition, usual class: inhibitors; actives 0.05% (n = 340,000); AID 493014; active means well fitted inhibition curve with a large enough effect in the signal ratio, with a control signal flat, not every such curve was filed as active; inconclusive means small, poorly fitted or top-dose-only effect, or effect the other way, or a change in a side signal; the % refers to the signal ratio;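 further: potency means the concentration at half of the fitted maximal effect; plate controls were basal doxycycline-induced cells for no effect and cells given 10 µM MG132 for full effect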
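Concentration-response series (up to 46 uM) were applied to TMD8 dual-reporter cells for 4 h at 37C with doxycycline. Green/red ratio, after filter-overlap correction, defined %Activity; red signal alone was normalised to basal cells and zero luminescence.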
MCF10A rerep: DNA re-replication induction in MCF 10a cells; actives 2.9% (n = 350,000); MCF 10A DNA re-replication, Hoechst nuclear intensity, 48 h; AID 624296; Potency, µM (series often up to 46.1 µM), without a hit: top-dose activity, positive = re-replication, actives largely listed as activators; further: potency means the concentration at half of the fitted maximal effect; % of control where 0% means no effect; nearly all actives have a fitted effect of over 50% in size
* marks the source's active call; other numbers are inactive results; i = inactive; ? = inconclusive; / = no result shown; [ ] = dose if it differs, or a comment. Rows were chosen to be rich in hits. Some 8.3% of all compounds tested hit in one or more screens of this group. Unless noted, the call rests on the fitted dose curve; in most records, active means well fitted curve in the direction sought with a large enough effect; inconclusive means small, poorly fitted or top-dose-only effect, or another doubt; inactive means no such curve, though single readings can be large; an effect the other way counts as inactive or inconclusive.

SMILES | RORgamma inh | Giardia kill | SW480 rerep | VP16 counter | BCR signal inh | MCF10A rerep
COc1ccc(-c2cc(-c3ccccc3O)[nH]n2)cc1OC | 7.1µM* | -2 | -22% | ? | ? | ?
FC(F)(F)COCC(F)(F)F | 9% | / | -1% | 3% | / | -2%
CC1CC(C)CN(Cc2nc(N)nc(Nc3ccc4ccccc4c3)n2)C1 (centres undefined) | -12%[0.365 µM] | -12 | 9.2µM* | / | ? | 5.8µM*
COc1ccc(CCNC(=O)c2cccc(S(=O)(=O)N3CCCCC3)c2)cc1 | ? | -27 | -60% | 9% | ? | -25%
CCOc1ccccc1NC(=S)NCCc1ccc(F)cc1 | 1.6µM* | 0 | i[1.84 µM] | 10µM* | -2% | -5%
CN1/C(=C\C(=O)COC(=O)CN2C(=O)C3CC=CCC3C2=O)C(C)(C)c2ccccc21 (centres undefined) | ? | -2 | 0% | 4.5µM* | 0% | ?
CCN1CCCc2cc(CN(CCN3CCOCC3)C(=S)Nc3ccc(C)cc3)ccc21 | 3.5µM* | -24 | 16% | -20%[10 µM] | 4% | ?
COc1ccc(OC)c(/C(O)=C/C(=O)C(=O)Nc2cc(C)ccc2OC)c1 | 3.5µM* | 0 | 3% | 11µM* | 1% | 2%
Cc1nc2sc(C(c3ccco3)N3CCN(c4ccccc4F)CC3)c(O)n2n1 (centres undefined) | 5% | 4 | 17% | -3% | -1% | 18µM*
CCCOc1ccc(C(=O)NNC(=S)NC(C)=O)cc1 | 2% | ? | ? | 8% | -7% | ?
Cc1cc(S(=O)(=O)N2CCN=C2c2ccccc2)c(C)cc1Cl | 1.3µM* | -11 | 0% | -8% | ? | 9%
O=C(Nc1nnc(CSCc2ccc(F)cc2)s1)c1cccc([N+](=O)[O-])c1 | 11µM* | -12 | ? | 20µM* | 0% | ?
COCCNC(=S)NNC(=O)c1cc(-c2cccnc2)nc2ccccc12 | 13µM* | 2 | -3% | ? | 3% | 1%
COc1ccc(Cl)cc1NC(=O)c1nnn(CC(=O)Nc2ccc(C)c(C)c2)c1N | -17% | 25 | -34% | -9% | -1% | -1%
Nc1ccccc1-c1nc2ccccc2s1 | 12% | 4 | ? | -1% | ? | 16µM*
Cc1[nH]c(=S)[nH]c(=O)c1CCOc1ccccc1 | -20% | -5 | 16% | 4% | -6% | 22%
CCCNC(=O)CN1C(=O)c2ccccc2Sc2ncccc21 | -11% | -7 | -5% | -4% | -2% | 0%
O=C1CCC[C@@H](C(C(=O)OCc2ccccc2)C(=O)OCc2ccccc2)C1 | 2%[10 µM] | / | / | 19%[10 µM] | / | /
Cc1cc(C)n(Cc2ccc(F)cc2)c(=O)c1C#N | 12% | -2 | -5% | -1% | -6% | -4%
COc1ccc(NC(=S)NN(C)C(=S)Nc2ccc(OC)cc2)cc1 | 7.9µM* | -10 | 3.7µM* | ? | ? | ?
Cc1cc(C)c2c(N)c(C(=O)N/N=C/c3ccccc3)sc2n1 | 5% | 1 | 13µM* | 3% | ? | 9.2µM*
COCCn1c(=N)c(C(=O)NCc2ccco2)cc2c(=O)n3ccccc3nc21 | -3% | 0 | ? | -1% | 1% | 10µM*
COc1ccccc1N(C)S(=O)(=O)c1ccc(C(=O)NCC2CCCCC2)cc1 | / | -10 | -12% | / | -7% | 14%
CCN1CCN(Cc2ccc(NC(=O)c3cc(NC(=O)c4cncc(-c5ccc(C#N)cc5)c4)cc(OC)c3)cc2C(F)(F)F)CC1 | 2.8µM* | -2 | 24%[9.22 µM] | 3.5µM* | ? | 10µM*
CN(C)c1ccc(C(=O)c2ccccc2C(=O)O)cc1[N+](=O)[O-] | 0% | -1 | -3% | -21% | 2% | 9%
SMILES | RORgamma inh | Giardia kill | SW480 rerep | VP16 counter | BCR signal inh | MCF10A rerep
COC(=O)[C@@H]1C[C@H]2CC[C@H](O)C[C@H]2N1Cc1ccc(N2CCOCC2)cc1 | 1% | / | / | -6% | / | /
CC1CCc2sc(C(=O)NNC(=O)c3ccncc3)cc2C1 (centres undefined) | / | -9 | ? | / | 1% | -1%
CC12CC(c3ccccc3O1)N(C(=O)c1ccco1)C(=S)N2c1ccc(F)cc1 (centres undefined) | 10µM* | -7 | 12% | ? | ? | 12µM*
O=[N+]([O-])c1ccc(N2N=C(c3ccco3)CC2c2ccccc2)cc1 (centres undefined) | 33% | 3 | ? | 6% | ? | 8.2µM*
CCOc1ccc(C2C(C(=O)Nc3ccc(OC)cc3)=C(C)Nc3nc(CCCO)nn32)cc1 (centres undefined) | / | / | / | / | -28% | /
CNC(=S)NNC(=O)c1sccc1C | 0% | -2 | -1% | -4% | ? | -10%
O=C(NCc1cn(-c2ccccc2)nc1-c1ccccc1)c1cccc([N+](=O)[O-])c1 | -81% | 0 | ? | ? | 2% | 1%
Cc1ccccc1-c1cc(N(C)C)ncn1 | -13% | / | / | -6% | / | /
O=C(NNC(=S)Nc1ccccc1Cl)c1ccccc1Br | 7.9µM* | -6 | -7% | ? | ? | 0%
CCCCn1c(N)c(N(CCOC)C(=O)COC(=O)CCOc2ccc(C)cc2)c(=O)[nH]c1=O | / | 11 | ? | / | 0% | 11%
c1ccc(N2CCN(c3nc(-c4ccccn4)nc4ccccc34)CC2)cc1 | 0.28µM* | 2 | ? | 1.6µM* | -6% | 25%
Cn1cccc1/C=N\NC(=O)Cc1ccc(Br)c2ccccc12 | ? | 5 | ? | 11µM* | -7% | ?
CCOC(=O)N1CCN(C(=O)c2ccc3c(c2)sc2nc(-c4ccc(OC)cc4)cn23)CC1 | 37% | 13 | -3%[9.22 µM] | -6% | 5% | 27%
CCNC(=S)N/N=C1\CCCCc2ccccc21 | 1.1µM* | -15 | -2% | 4µM* | ? | 28%
Fc1cccc(Cl)c1CN1CCN(c2nc3ccccc3s2)CC1 | -1% | -18 | 11% | 5% | ? | 16µM*
Cc1cccc(NC(=S)/N=C(\N)Nc2nc(C)c3ccc(C)cc3n2)c1 | 1µM* | 14 | 7.3µM* | 3.5µM* | ? | ?
O=C(Nc1cnccn1)Nc1ccccc1F | 44% | -26 | 0% | 26% | ? | 1%
CC1CN(C(C)C(=O)NC(c2ccccc2)c2ccccc2)CC(C)O1 (centres undefined) | -8% | -1 | 4% | 5% | -5% | 15%
Cc1cnc(C(=O)Nc2nnc(C3CC3)s2)cn1 | 8.9µM* | 13 | -14% | -24% | 6% | -1%
C=CCn1c(=NC(=O)c2cc(-c3cccs3)nc3ccccc23)sc2cc(S(N)(=O)=O)ccc21 | ? | -7 | 21µM* | -29% | 11% | ?

Source: PubChem
